KB-V1 cytotox = kills drug-selected multidrug resistant KB-V1 cells | KB-V1 MDR cells viability, CellTiter-Glo, 72 h | Potency, µM (highest dose often 46.1 µM), most hits filed as cytotoxic | 3.4% of 400,000 active; also: % is scaled to controls: 0 for no effect and ±100 for the full control effect; nearly all actives have a fitted effect of over 60% in size
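Cytotoxicity toward P-gp-expressing KB-V1 cells was determined as loss of CellTiter-Glo luminescence after 72 h at 37 degrees C. Compounds were tested in quantitative HTS format across a concentration range, with curves fitted to normalized data.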
HT1080NT lethal = kills 2HG-producing HT-1080-NT fibrosarcoma cells; HT-1080-NT fibrosarcoma viability, CellTiter-Glo ATP luminescence, 48 h; Potency, µM (titrated, usually from 46.1 µM), without a hit: at the highest dose activity, negative = less viability, hits mostly cytotoxic; 1.6% of 360,000 active; AID 686970;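 also: NT is the 2HG producing partner of a matched IDH1 knockdown line; 0% = DMSO-treated cells and -100% = media-only wells without cells; nearly all actives have a fitted effect of over 55% in size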
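HT-1080-NT fibrosarcoma cells (2HG-overproducing), 750 cells/well in RPMI with 5% FBS, dosed after 2 h and incubated 48 h at 37C. CellTiter-Glo luminescence normalized to DMSO and no-cell wells; concentration-response curves fitted and classed.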
KB-3-1 cytotox = KB-3-1 parental cell cytotoxicity | 1.4% of 400,000 active | Potency, µM (highest dose often 46.1 µM), usual class: cytotoxic | AID 1347075 | KB-3-1 viability, CellTiter-Glo ATP luminescence, 72 h; also: % is scaled to controls: 0 for no effect and ±100 for the full control effect; nearly all actives have a fitted effect of over 60% in size
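Cells are dispensed, compounds pinned in, plates held at 37 °C for 72 h, then CellTiter-Glo is added and luminescence read after 10 minutes. Cell line: parental KB-3-1 in phenol-red-free DMEM, 10% FBS.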
MCF10A rereplic = induces DNA re-replication in MCF 10a normal breast cells | Potency, µM (highest dose often 46.1 µM), for inactives: at the top dose activity, positive = re-replication, usual class: activators | 2.9% of 350,000 active | MCF 10A DNA re-replication, Hoechst nuclear intensity, 48 h | AID 624296; also: % of control where 0% means no effect; nearly all actives have a fitted effect of over 50% in size
SW480 rerep = inducers of DNA re-replication in SW480 colon cancer cells; 1.8% of 340,000 active; Potency, µM (top dose mostly 46.1 µM), without a hit: top-dose re-replication activation, most hits filed as activators; SW480 DNA re-replication, Hoechst DNA content imaging, 48 h; AID 624297; also: % of control where 0% means no effect; nearly all actives have a fitted effect of over 55% in size
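Readout is total intensity of Hoechst-stained nuclei, excited at 405 nm and collected at 500-530 nm. Compound treatment lasted 48 hr at 37 C in 5% CO2 before staining.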
HT1080 IDH1KD tx = kills HT-1080 cells with IDH1 knockdown. 2% of 360,000 active. AID 686971. HT-1080 IDH1 knockdown viability, ATP luminescence, 48 h. Potency, µM (highest dose often 46.1 µM), for inactives: at the top dose activity, negative = toxicity, usual class: cytotoxic;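 also: 0% = DMSO wells and -100% = cell-free medium wells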
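HT-1080-IDH1KD cells (IDH1 knocked down), 750/well in RPMI with 5% FBS, treated with compound 48 h at 37 degrees C. Viability by CellTiter-Glo luminescence, normalised to DMSO and no-cell wells; concentration-response curves classed.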
* marks the source's active call; other numbers are inactive results; i = inactive; ? = inconclusive; . = not tested or not shown; ! = not active in a repeat; [ ] = another dose, or the depositor's remark. Compounds with a hit are over-represented: about 8% of the library has one in this group of screens. Calls follow the shape of the dose curve; as a rule, active = well fitted curve in the direction sought with a large enough effect; inconclusive = small, poorly fitted or top-dose-only effect, or another doubt; inactive = no such curve, though single readings can be large; an effect the other way counts as inactive or inconclusive. Potency is read from the fitted curve at half-maximal effect.

SMILES | KB-V1 cytotox | HT1080NT lethal | KB-3-1 cytotox | MCF10A rereplic | SW480 rerep | HT1080 IDH1KD tx
Cc1cccc(-c2cc(C(=O)Nc3ccc4c(c3)OCCO4)c3ccccc3n2)c1 | ? | -19% | i | 12% | -2% | 4%[9.24 µM]
Cc1ccc(CCNC(=O)C2CCCN(C(=O)N(C)C)C2)cc1 (centres undefined) | ? | 7% | i | 4% | 1% | 5%
Cc1ccc(-c2nnc(Nc3cccc(Br)c3)c3ccccc23)cc1S(=O)(=O)N1CCCCC1 | i | . | i | . | . | .
CN(CC(=O)O)c1ccc(C=O)cc1 | i | . | i | . | . | .
O=C1Nc2cc(C(=O)NCCCN3CCOCC3)ccc2S/C1=C/c1cccc(Cl)c1 | i | 11% | i | 16µM* | 15µM* | 6%
C=CCn1c(SCc2nc3ccccc3c(=O)[nH]2)nc2scc(C3CC3)c2c1=O | i | -20% | i | 21µM* | ? | -13%
Cc1cc(OCC(=O)Nc2ccc(F)c(F)c2)nc(C(C)C)n1 | i | ? | i | ? | 23µM* | -3%[9.24 µM]
Cc1cc(C)n(C(C)CC(=O)Nc2ccc(C)c(F)c2)n1 (centres undefined) | i | . | i | . | . | .
COc1ccc(/C=C/C(=O)N2CCN(c3ccccc3)CC2)cc1S(=O)(=O)N1CCOCC1 | 7.3µM* | -20% | i | -6% | -6% | -17%
O=C(O)CCNc1nc(C(F)(F)F)nc2ccccc12 | i | -2% | i | -7% | -6% | -15%
CCOc1cccc(/C=N/Nc2ccc(S(=O)(=O)N(CC)CC)cn2)c1O | ? | ? | i | 5.2µM* | ? | 2.6µM*
COc1ccc(C(C[N+](=O)[O-])c2c(-c3ccccc3)cc3ccccn23)cc1OC (centres undefined) | i | -1% | i | 21µM* | ? | -3%
COc1ccc2c(=O)c(-c3ccccc3C)c(C)oc2c1 | i | -4% | i | -10% | -7% | -6%
CCc1c(C)nc2ncnn2c1N1CCCC(C(=O)NCc2ccco2)C1 (centres undefined) | i | 1% | ? | 1% | -12% | 5%
CCC(C)c1ccc(NC(=S)NCc2cccnc2)cc1 (centres undefined) | 18µM* | 23% | ? | 10% | -5% | 10%
CCCn1nnc(NC(=O)c2cc(Br)cc(Br)c2OC)n1 | 16µM* | 8% | i | -1% | -4% | 8%
O=C(COC(=O)c1ccccc1NS(=O)(=O)c1cccs1)NC1CCCCC1 | i | 0% | i | 3% | -3% | 2%
COc1ccccc1NC(=O)CSC1=Nc2ccccc2C2=NC(CCC(=O)NCc3cccs3)C(=O)N12 (centres undefined) | i | . | i | . | . | .
CCOc1ccc(-n2c(=O)c3c(C)c(C)sc3n(CC(=O)c3ccccc3)c2=O)cc1 | i | . | i | . | . | .
COC(=O)C1=CN(c2ccc(C)cc2)C(N)=C(C#N)C1c1ccc(OC)cc1 (centres undefined) | 23µM* | -28% | 23µM* | . | . | ?
CN(Cc1ccccc1)C(=O)C1CCN(S(=O)(=O)c2cccc3nsnc23)CC1 | ? | 3% | i | 20% | 21µM* | -1%
O=C(Cc1ccc(Cl)cc1)NN1C(=O)c2ccccc2C1=O | i | 15% | i | 0% | -3% | 11%
COc1ccc(NC(=O)NCCCCc2ccccc2)cc1 | i | 2% | i | -57% | 0% | 6%
Cc1cccc(/C=C2\Sc3ccc(C(=O)N4CCCCC4)cc3N(C)C2=O)c1 | ? | 18µM* | i | 9% | -4% | -24%
O=C(c1coc(=O)c(Br)c1)N1CCCc2ccccc21 | i | 4% | i | 15µM* | 1% | 0%
SMILES | KB-V1 cytotox | HT1080NT lethal | KB-3-1 cytotox | MCF10A rereplic | SW480 rerep | HT1080 IDH1KD tx
CC(=O)c1ccc(OCC(O)Cn2nnc3ccccc32)cc1 (centres undefined) | i | -26% | i | -2% | ? | 7%[9.24 µM]
CCOc1ccc(NC(=O)CC2Nc3cccc4cccc(c34)NC2=O)cc1 (centres undefined) | i | . | i | . | . | .
CC1CCc2c(sc3nc(CN4CCOCC4)nc(Sc4ccccc4)c23)C1 (centres undefined) | 8.2µM* | 15% | i | 2% | -8% | -2%
CN(C)CC(O)COC(c1ccc(Cl)cc1)c1ccc(Cl)cc1 (centres undefined) | i | 21µM* | i | 0% | 9% | ?
Cc1ccc(-c2nnc(N3CCC(C(N)=O)CC3)s2)cc1 | i | . | ? | . | . | .
COc1ccc(N2CCN(CCCNC(=O)c3nnc(Cc4ccc(F)cc4)o3)CC2)cc1 | i | . | i | . | . | .
S=c1nc[nH]c2nc[nH]c12 | 1.2µM* | 2.3µM* | 0.82µM* | ? | 0% | 1.8µM*
Cc1ccc(-c2n[nH]c3c2C(c2cccs2)N(c2ccc(Cl)cc2)C3=O)cc1 (centres undefined) | i | . | ? | . | . | .
Cc1cccn2c(=O)c(C(=O)NCc3ccccc3Cl)c(O)nc12 | i | . | i | . | . | .
COc1cc(CN(C(=S)NCC(=O)O)C2CCCC2)cc(OC)c1OC | i | 1% | i | 0% | -13% | 7%
O=C1N(c2ccccc2C(F)(F)F)O[C@]1(c1ccccc1)C1CCCC1 | i | -17% | i | 18µM* | ? | -28%
CC(=O)c1sc(N/N=C\c2cccc(Br)c2)nc1C | ? | -22% | i | 13µM* | 11% | ?
COc1ccc(/C=c2\[nH]c(=O)/c(=C/c3ccc(OC)cc3)[nH]c2=O)cc1 | i | . | i | . | . | .
CC(C)(C)OC(=O)[C@H](Cc1ccccc1)NC(=O)c1nc[nH]c1C(=O)NC1CCN(C(=O)OC(C)(C)C)CC1 | ? | ? | ? | 5% | -3% | ?
CCCCOc1ccc(CC(=O)NOC)cc1 | i | . | i | . | . | .
CCOC(=O)N1CCN(C(=O)c2cc(-c3ccc(OCC)cc3)nc3ccccc23)CC1 | 2.3µM* | 5µM* | 4.6µM* | 3.7µM* | 4.6µM* | 5µM*
O=C(NC1CCCC1)C(c1ccc(F)cc1)N(Cc1ccccc1Cl)C(=O)CCl (centres undefined) | 15µM* | ? | ? | ? | ? | ?
Cc1ccc(O)c(-c2cc(-c3cccc(F)c3)n[nH]2)c1 | ? | 1% | ? | 26µM* | ? | -1%
COc1cccc(-c2nc(S(=O)(=O)c3ccc(C)cc3)c(N3CCCCC3)o2)c1 | i | . | i | . | . | .
O=C(CSc1ncccn1)N1CCN(C(=O)CSc2ncccn2)CC1 | i | 4% | i | -5% | -6% | 6%
CC(C)c1ccc(CN2CCN(C(=O)CCl)CC2)cc1 | ? | ? | ? | 6.5µM* | ? | ?
